Measurements reported in PubChem BioAssay AID1259415 (National Center for Advancing Translational Sciences (NCATS), 2018).
Hit rate of the full screen: of about 410,000 compounds, about 18,000 (4.4%) were called active. Not shown: some 7% with an inconclusive outcome. This is one part of a sample in which actives are shown more often than they occur. Cut-off read from the data, not from the text of the source: active = activity change below about -60%; inconclusive = no clear call, values can overlap the other calls; inactive = above about -39%.

Test: qHTS Assay for inhibitors of the human cytomegalovirus (HCMV)
Conditions: HFF cells, HCMV-luciferase reporter, 72 h; at 57.5 µM; hits give low values
Outline: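 Compounds were evaluated in HFFs infected with an HCMV luciferase reporter virus (MOI 1 PFU/cell). Luciferase in lysates collected 72 h post infection served as the replication measure.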
% is set by controls: 0 for no effect and ±100 for the full control effect.

Structure (SMILES) | activity change, negative = inhibition
CN1CCC2(CC1)NC(=O)NC2=O | 7.02% (inactive)
Cc1cc(OCC(=O)Nc2ncn[nH]2)c(C)c(C)c1Br | 1.07% (inactive)
CCc1ccc(S(=O)(=O)c2nnn3c2nc(N2CCN(CC)CC2)c2sccc23)cc1 | 9.37% (inactive)
CC(=O)Nc1c(-c2ccc(C)cc2)nc2ccc(Cl)cn12 | 7.31% (inactive)
CCN(CC)S(=O)(=O)c1ccc2c(c1)c(=O)c(C(=O)N1CCN(c3cccc(Cl)c3)CC1)cn2C | 11.7% (inactive)
Cc1ccc(S(=O)(=O)CC(=O)Nc2c(C)n(C)n(-c3ccccc3)c2=O)cc1 | 10.8% (inactive)
Cc1ccsc1C(=O)C1CCCN(Cc2ccc(O)cc2)C1 (stereo unspecified) | 66.6% (inactive)
N#Cc1nc(COc2ccc(-c3ccccc3)cc2)oc1NCc1cccnc1 | -63.4% (active)
O=C(NCCC1=CCCCC1)c1ccc2c(c1)N(Cc1ccccc1F)C(=O)c1ccccc1S2(=O)=O | 2.55% (inactive)
CC(NC(=O)c1ccco1)c1ccc2c(c1)OCO2 (stereo unspecified) | 11.5% (inactive)
COc1ccc(S(=O)(=O)NCc2ccc(C(=O)N(C)Cc3ccco3)cc2)cc1 | -13.3% (inactive)
O=C(COc1cccnc1[N+](=O)[O-])Nc1ccc(Cl)cc1F | 9.57% (inactive)
COCCNc1ncnc2c1c(-c1ccccc1)cn2-c1ccc(C)c(Cl)c1 | -33.4% (inactive)
COc1cccc(NC(=O)N2CCCC2C(=O)NC2CCCCC2)c1 (stereo unspecified) | -32.8% (inactive)
CCOc1ccc(Nc2ncnc3scc(-c4ccc(OC)cc4)c23)cc1 | -22.6% (inactive)
CN(NC(=O)c1ccccc1F)c1nc(C(F)(F)F)nc2ccccc12 | -62.6% (active)
CNc1ccc(-c2nc(-c3ccco3)no2)cc1[N+](=O)[O-] | 102% (inactive)
CCc1cc2c(cc3c(=O)n(CC(=O)NCc4cccc(Cl)c4)nc(CC)n32)s1 | 34.4% (inactive)
Cc1ccccc1-c1cc(C(=O)NCc2cccs2)n(CC2CC(c3cccnc3)=NO2)n1 (stereo unspecified) | -10.2% (inactive)

Structure (SMILES) | activity change, negative = inhibition
Fc1cccc(-c2nc3c(N4CCOCC4)nccc3[nH]2)c1 | 6.37% (inactive)
COc1ccc(N(C(=O)c2snc(C(N)=O)c2N)C(C(=O)NC2CCCC2)c2ccco2)cc1OC (stereo unspecified) | -8.05% (inactive)
OCCCNc1nccc(-c2cc(Nc3cccc(Cl)c3)ncn2)n1 | -97.8% (active)
COC(=O)C1=C(C(=O)OC)[C@@H]2N(C)c3ccccc3[C@@]23C[C@@H](C(=O)OC)N(C(C)=O)C3=N1 | -27% (inactive)
NC(=O)Nc1ccc(C(=O)OCC(=O)NC2CCCc3ccccc32)cc1 (stereo unspecified) | -25.3% (inactive)
CC(c1ccccc1)n1c(NCCCn2ccnc2)nc2c1c(=O)[nH]c(=O)n2C (stereo unspecified) | 97.4% (inactive)
COC(=O)N(NC(=O)C(O)(C(C)C)C(C)C)c1ccccc1 | 2.98% (inactive)
COc1ccc(NC(=O)CSc2nc3ccccc3[nH]2)cc1 | 2.79% (inactive)
C=CCNc1nc(N)c([N+](=O)[O-])c(NC2CCCCC2)n1 | -9.3% (inactive)
O=C(CN1CCN(C(=S)NC2CCCC2)CC1)Nc1ccc(Oc2ccccc2)cc1 | -79.5% (active)
O=C1NC(Nc2nc3ccccc3s2)(C(F)(F)F)C(=O)N1C1CCCCC1 (stereo unspecified) | -63.1% (active)
CCc1ccc(NC(=O)c2cc3c(=O)n(Cc4cccnc4)ccc3nc2C)cc1 | -20.1% (inactive)
C/C(N)=C(/C#N)C(=O)COC(=O)CNS(=O)(=O)c1ccc(C)cc1 | -80.1% (active)
Cc1ccc(CCC(=O)Nc2ncc(Cc3cc(Cl)ccc3Cl)s2)o1 | -89.7% (active)
CCC(=O)N1CCc2cc(CNS(=O)(=O)c3ccc(Br)s3)ccc21 | -28.1% (inactive)
CCCn1c2ccccc2c2cnn(CC(=O)N(CC)c3cc(C)ccc3C)c(=O)c21 | -37.8% (inactive)
C=Cc1ccc(C(=O)N2CCCC(CCC(=O)N3CCN(c4ccccn4)CC3)C2)cc1 (stereo unspecified) | -64.7% (active)
Cc1nn(C(C)C(=O)Nc2ccc(C(C)C)cc2)c(=O)c2c1sc1ccccc12 (stereo unspecified) | -9.99% (inactive)
CCn1c(CSc2nc(C)cc(C)n2)nnc1SCC(N)=O | -18.8% (inactive)

Structure (SMILES) | activity change, negative = inhibition
O=C(NCc1cccnc1)C(=O)NCC(c1cccnc1)N1CCN(c2ccccc2)CC1 (stereo unspecified) | 5.63% (inactive)
CCCOc1ccc(N2CC(C(=O)Nc3ccccn3)CC2=O)cc1 (stereo unspecified) | 6.17% (inactive)
Cc1ccc(CSc2oc(-c3cccs3)nc2S(=O)(=O)c2ccc(C)cc2)cc1 | 12.7% (inactive)
COc1ccc(NC(=O)Cn2c(=O)cc(C)c3c(C)nn(-c4cccc(Cl)c4C)c32)cc1OC | -103% (active)
COc1cccc(CNC(=O)C(NS(=O)(=O)c2ccc3nc(C)sc3c2)C(C)C)c1 (stereo unspecified) | -9.19% (inactive)
CCc1ccccc1OCCSc1nc(-c2cccs2)nc2cc(=O)[nH]n12 | -12.5% (inactive)
CC(C)=N/N=C1/NC(=O)C(Cc2ccccc2)S1 (stereo unspecified) | 29.3% (inactive)
O=C(COc1ccc(Cl)cc1)Nc1ccccc1OCc1cc(=O)n2ccccc2n1 | 47.7% (inactive)
Cc1ccc(Cl)cc1N1CCN(C(=O)c2cccn3c(=O)c4cc(Cl)ccc4nc23)CC1 | -4.38% (inactive)
CCOc1ccc(NC(=O)CSc2nc3ccccc3c(=O)n2Cc2cccs2)cc1 | -62.8% (active)
NNC(=O)c1cnn(-c2ccccc2)c1C(F)(F)F | 6.26% (inactive)
COc1ccc(-c2cc(=O)oc3cc(OCC(=O)N(C)C4CCS(=O)(=O)C4)ccc23)cc1 (stereo unspecified) | 4.48% (inactive)
O=C1C=CN2CCCC2CC1 (stereo unspecified) | -5.48% (inactive)
Cc1[nH]c(C)c(S(=O)(=O)N2CCN(c3cccc(C(F)(F)F)c3)CC2)c1C(=O)N1CCCC1 | -9.51% (inactive)
CSc1ccc(CCNC(=O)c2cc(C)nc3c2c(C)nn3-c2cccc(F)c2)cc1 | 30.7% (inactive)
CCOC(=O)c1scc(-c2ccc(C)cc2)c1S(=O)(=O)Nc1cc(C)ccc1C | -16.6% (inactive)
COc1ccccc1-c1nnc(C2CCN(C(=O)c3ccc(Cl)cc3)CC2)o1 | -8.12% (inactive)
CCc1nc2onc(C)c2c(=O)n1CC(=O)O | 9.29% (inactive)
